Records with an inconclusive call do not appear. The source made the active and inactive calls. Calls follow the shape of the dose curve; as a rule, active = well fitted curve in the direction sought with a large enough effect in the repeat runs; inconclusive = weak or mixed curves; inactive = no such curve, though single readings can be large; an effect the other way counts as inactive or inconclusive.
What was measured:
[1] = A CellTox Green Cytotoxicity Assay to monitor cytotoxicity in HepG2 cells - 16 hour (AID 1224876); also: nearly all actives have a fitted effect of over 45% in size
Summary of the method: (§1)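 Continuous culture of HepG2 cells with a membrane-impermeant DNA dye; rising fluorescence marks dead cells. Compound exposure lasted up to 40 h at 37 C, with reads every 8 h from 0 h.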

[2] = qHTS RealTime-Glo MT Cell Viability Assay in HepG2 cells - 32 hour (AID 1224877); also: nearly all actives have a fitted effect of over 55% in size
Summary of the method: (§2)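 Tox21 10K library screened in qHTS format on HepG2 cells carrying RealTime-Glo reagents. Compounds were added after a 5 h preincubation, and the luminescent signal from continuous culture was measured repeatedly during 40 h treatment.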

[3] = A CellTox Green Cytotoxicity Assay to monitor cytotoxicity in HepG2 cells - 24 hour (AID 1224878); also: nearly all actives have a fitted effect of over 45% in size
Summary of the method: as §1

[4] = A CellTox Green Cytotoxicity Assay to monitor cytotoxicity in HepG2 cells - 40 hour (AID 1224879); also: nearly all actives have a fitted effect of over 40% in size
Summary of the method: as §1

[5] = qHTS RealTime-Glo MT Cell Viability Assay in HEK293 cells - 0 hour (AID 1224880); also: top concentration of the series differs between compounds; nearly all actives have a fitted effect of over 45% in size
Summary of the method: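 qHTS format; HEK293 cells with NanoLuc/prosubstrate reagent, 37 C/5% CO2 for 5 h pre-dosing; compounds 23 nL in DMSO; luminescence at each time point reflects viable cells.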

[6] = A CellTox Green Cytotoxicity Assay to monitor cytotoxicity in HEK293 cells - 32 hour (AID 1224881); also: nearly all actives have a fitted effect of over 40% in size
Summary of the method: (§3)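 Each value comes from one timepoint of a single continuous run in which HEK293 cells with CellTox Green were exposed to compound for up to 40 h at 37 C, dye fluorescence rising with cell death.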

[7] = A CellTox Green Cytotoxicity Assay to monitor cytotoxicity in HepG2 cells - 0 hour (AID 1224882); also: nearly all actives have a fitted effect of over 35% in size
Summary of the method: as §1

[8] = A CellTox Green Cytotoxicity Assay to monitor cytotoxicity in HepG2 cells - 32 hour (AID 1224883); also: nearly all actives have a fitted effect of over 50% in size
Summary of the method: as §1

[9] = A CellTox Green Cytotoxicity Assay to monitor cytotoxicity in HEK293 cells - 8 hour (AID 1224884); also: nearly all actives have a fitted effect of over 35% in size
Summary of the method: as §3

[10] = qHTS RealTime-Glo MT Cell Viability Assay in HepG2 cells - 16 hour (AID 1224885); also: nearly all actives have a fitted effect of over 50% in size
Summary of the method: as §2
% is scaled to controls: 0 for no effect and ±100 for the full control effect.

O=C(O)CCNC(=O)c1ccccc1
inactive: Potency [1] | outcome [2] | Potency [3] | Potency [4] | outcome [5] | Potency [6] | Potency [7] | Potency [8] | Potency [9] | outcome [10]

C1=CCC(c2ccccc2)CC1 (stereo not drawn)
inactive: Potency [1] | outcome [2] | Potency [3] | Potency [4] | outcome [5] | Potency [6] | Potency [7] | Potency [8]

C/C=C(\C)C(=O)OCC/C=C\CC
inactive: Potency [1] | outcome [2] | Potency [3] | Potency [4] | outcome [5] | Potency [6] | Potency [7] | Potency [8] | Potency [9]

CCCCCCCCCCCCC1CO1 (stereo not drawn)
inactive: Potency [1] | outcome [2] | Potency [3] | Potency [4] | outcome [5] | Potency [6] | Potency [7] | Potency [8] | Potency [9]

CCOC(=O)CCc1ccccc1
inactive: Potency [1] | outcome [2] | Potency [3] | Potency [4] | outcome [5] | Potency [6] | Potency [7] | Potency [8] | Potency [9]

Nc1ccc(/C=C/c2ccc(N)cc2S(=O)(=O)O)c(S(=O)(=O)O)c1
inactive: cytotoxicity increase [1] -10.5% [at 0.29 µM] | activity change, negative = cytotoxic [2] -0.0646% [at 0.29 µM] | cytotoxicity [3] -13.6% [at 0.29 µM] | cytotoxicity increase [4] -16.8% [at 0.29 µM] | activity change, negative = cytotoxicity [5] 3.48% [at 0.29 µM] | cytotoxicity increase [6] -0.592% [at 0.29 µM] | cytotoxicity [7] 1.07% [at 0.29 µM] | cytotoxicity increase [8] -15.7% [at 0.29 µM] | cytotoxicity increase [9] 0.921% [at 0.29 µM] | activity change, negative = cytotoxic [10] 4.55% [at 0.29 µM]

CCCC(C)CC (stereo not drawn)
inactive: Potency [1] | outcome [2] | Potency [3] | Potency [4] | outcome [5] | Potency [6] | Potency [7] | Potency [8] | Potency [9] | outcome [10]

CC1=CC[C@H](CC=O)C1(C)C
inactive: Potency [1] | outcome [2] | Potency [3] | Potency [4] | outcome [5] | Potency [6] | Potency [7] | Potency [8] | Potency [9] | outcome [10]

COc1cc([N+](=O)[O-])ccc1N
inactive: Potency [1] | outcome [2] | Potency [3] | Potency [4] | outcome [5] | Potency [6] | Potency [7] | Potency [8] | Potency [9] | outcome [10]

C=C[C@@H](C)CCC=C(C)C
inactive: Potency [1] | outcome [2] | Potency [3] | Potency [4] | outcome [5] | Potency [6] | Potency [7] | Potency [8] | Potency [9] | outcome [10]

Cc1cccc(C(=O)O)c1[N+](=O)[O-]
inactive: Potency [1] | outcome [2] | Potency [3] | Potency [4] | outcome [5] | Potency [6] | Potency [7] | Potency [8] | Potency [9] | outcome [10]

CCCOCCOCCOCCO
inactive: Potency [1] | outcome [2] | Potency [3] | Potency [4] | outcome [5] | Potency [6] | Potency [7] | Potency [8] | Potency [9]

CCC(=O)c1ccc(O)cc1
inactive: Potency [1] | outcome [2] | Potency [3] | Potency [4] | outcome [5] | Potency [6] | Potency [7] | Potency [8] | Potency [9] | outcome [10]

CCCCCC1Nc2cc(C(F)(F)F)c(S(N)(=O)=O)cc2S(=O)(=O)N1 (stereo not drawn)
inactive: Potency [1] | outcome [2] | Potency [3] | Potency [4] | outcome [5] | Potency [6] | Potency [7] | Potency [8]

SCCSCCS
inactive: Potency [1] | outcome [2] | Potency [3] | Potency [4] | outcome [5] | Potency [6] | Potency [7] | Potency [8] | Potency [9] | outcome [10]

CCC(C)(C)C1CCC(=O)CC1
inactive: Potency [1] | outcome [2] | Potency [3] | Potency [4] | outcome [5] | Potency [6] | Potency [7] | Potency [8] | outcome [10]

CCCCC/C=C/CC(=O)OC
inactive: Potency [1] | outcome [2] | Potency [3] | Potency [4] | outcome [5] | Potency [6] | Potency [7] | Potency [8] | outcome [10]

C[CH2][Ge]([Cl])([CH2]C)[CH2]C
inactive: Potency [1] | outcome [2] | Potency [3] | Potency [4] | outcome [5] | Potency [6] | Potency [7] | Potency [8] | Potency [9] | outcome [10]

Cc1ncc([N+](=O)[O-])n1CC(O)CCl (stereo not drawn)
inactive: Potency [1] | outcome [2] | Potency [3] | Potency [4] | outcome [5] | Potency [6] | Potency [7] | Potency [8] | Potency [9] | outcome [10]

Nc1nc(=O)n([C@@H]2O[C@H](CO)[C@@H](O)[C@@H]2F)cc1I
inactive: Potency [1] | outcome [2] | Potency [3] | Potency [4] | outcome [5] | Potency [6] | Potency [7] | Potency [8] | outcome [10]

BrC/C=C/CBr
inactive: cytotoxicity increase [1] -13.9% [at 15.8 µM] | activity change, negative = cytotoxic [2] -0.147% [at 15.8 µM] | cytotoxicity [3] -16.1% [at 15.8 µM] | cytotoxicity increase [4] -17.2% [at 15.8 µM] | activity change, negative = cytotoxicity [5] -1.92% [at 15.8 µM] | cytotoxicity increase [6] -1.01% [at 15.8 µM] | cytotoxicity [7] -11.8% [at 15.8 µM] | cytotoxicity increase [8] -16.5% [at 15.8 µM] | cytotoxicity increase [9] 1.66% [at 15.8 µM] | activity change, negative = cytotoxic [10] 4.65% [at 15.8 µM]

COc1cccc2sc(N)nc12
inactive: Potency [1] | outcome [2] | Potency [3] | Potency [4] | outcome [5] | Potency [6] | Potency [7] | Potency [8] | outcome [10]

O=CN1CCOCC1
inactive: Potency [1] | outcome [2] | Potency [3] | Potency [4] | outcome [5] | Potency [6] | Potency [7] | Potency [8] | Potency [9] | outcome [10]

O=C1OC(=O)c2cc(Oc3ccc4c(c3)C(=O)OC4=O)ccc21
inactive: Potency [1] | outcome [2] | Potency [3] | Potency [4] | outcome [5] | Potency [6] | Potency [7] | Potency [8] | Potency [9] | outcome [10]
